# Test results from PubChem BioAssay (EPA / NIEHS).
# Calls of active or inactive are those of the source. The calls were made as follows: active = hit-call score of the fitted dose curve at least 0.9, where 1 is the maximum; inactive = score below 0.9.
# What was measured:
# Conditions in all cases: mRNA level, 48 h; actives raise or lower the signal
# [1] = read-out: Bcl-2 (BAX) gene, BAX (gene 581); test: LTEA_HepaRG_BAX: Life Technologies and Expression Analysis (LTEA) Assay for Bcl-2 (BAX) gene using HepaRG (AID 2283470)
# Procedure, shortened: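 HepaRG (human liver), 48 h exposure, duplicate wells. 8-pt curve, half-log from 100 uM, 0.5% DMSO. BAX transcript by TaqMan qRT-PCR; ACTB/GAPDH/POLR2A normalization; gain or loss vs DMSO baseline.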
# [2] = read-out: adenosine kinase (ADK) gene, ADK (gene 132); test: LTEA_HepaRG_ADK: Life Technologies and Expression Analysis (LTEA) Assay for adenosine kinase (ADK) gene using HepaRG (AID 2283471)
# Procedure, shortened: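 Read-out is ADK transcript level measured by qRT-PCR and normalised to three housekeeping genes. Cells are human HepaRG, dosed for 48 h at up to 100 uM in 0.5% DMSO. Gain or loss of signal is fitted against DMSO controls.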
# [3] = read-out: Alpha-fetoprotein (AFP) gene, AFP (gene 174); test: LTEA_HepaRG_AFP: Life Technologies and Expression Analysis (LTEA) Assay for Alpha-fetoprotein (AFP) gene using HepaRG (AID 2283472)
# Procedure, shortened: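 HepaRG, single lot; 48 h post-plating -> serum-free induction medium; cpd 8-pt, 100 uM top, half-log, 0.5% DMSO, duplicate, 48 h. RNA -> qRT-PCR AFP, norm ACTB/GAPDH/POLR2A. Bidirectional fit vs DMSO.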
# [4] = read-out: BCL2L11 (gene 10018); test: LTEA_HepaRG_BCL2L11: Life Technologies and Expression Analysis (LTEA) Assay for Bcl-2 (BCL2L11) gene using HepaRG (AID 2283473)
# Procedure, shortened: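 BCL2L11 transcript levels are measured by Fluidigm qRT-PCR, normalized to three housekeeping genes. HepaRG cultures were plated 48 h, then treated 48 h with test chemical (top 100 uM, half-log, 0.5% DMSO vehicle); curves were fitted bidirectionally against DMSO.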
# [5] = read-out: Bcl-2 (BID) gene, BID (gene 637); test: LTEA_HepaRG_BID: Life Technologies and Expression Analysis (LTEA) Assay for Bcl-2 (BID) gene using HepaRG (AID 2283476)
# Procedure, shortened: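 Transcript levels of BID, measured by qRT-PCR and normalized to three housekeeping genes, were fitted bidirectionally against DMSO controls. Cells were HepaRG, dosed 48 h at up to 100 uM.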
# [6] = read-out: Caspase-3 (Homo sapiens) (UniProt P42574); test: LTEA_HepaRG_CASP3: Life Technologies and Expression Analysis (LTEA) Assay for cysteine-aspartic acid protease (CASP3) using HepaRG (AID 2283477)
# Procedure, shortened: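 Expression of CASP3 was quantified by TaqMan qRT-PCR against three housekeeping genes (ACTB, GAPDH, POLR2A), bidirectionally versus 0.5% DMSO. HepaRG cultures received compounds in duplicate, top 100 uM with half-log steps, for 48 h in serum-free induction medium.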
# [7] = read-out: Cytochrome P450 (CYP24A1), CYP24A1 (gene 1591); test: LTEA_HepaRG_CYP24A1: Life Technologies and Expression Analysis (LTEA) Assay for Cytochrome P450 (CYP24A1) using HepaRG (AID 2283478)
# Procedure, shortened: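 mRNA of CYP24A1 quantified by TaqMan qRT-PCR (ACTB/GAPDH/POLR2A normalization) after 48 h chemical exposure of HepaRG cells, top concentration 100 uM, half-log steps, 0.5% DMSO vehicle, duplicates. Curves fitted bidirectionally against DMSO baseline.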
# [8] = read-out: Cytochrome P450 (CYP1A2), CYP1A2 (gene 1544); test: LTEA_HepaRG_CYP1A2: Life Technologies and Expression Analysis (LTEA) Assay for Cytochrome P450 (CYP1A2) using HepaRG (AID 2283479)
# Procedure, shortened: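 CYP1A2 transcript measured by TaqMan qRT-PCR against three housekeeping genes after 48-hour chemical exposure of HepaRG cells. Eight-point half-log series topping at 100 uM in 0.5% DMSO, duplicates; gain or loss fitted relative to vehicle.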
# [9] = read-out: cysteine-aspartic acid protease (CASP8), CASP8 (gene 841); test: LTEA_HepaRG_CASP8: Life Technologies and Expression Analysis (LTEA) Assay for cysteine-aspartic acid protease (CASP8) using HepaRG (AID 2283480)
# Procedure, shortened: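 Differentiated human HepaRG cells, plated 48 h then switched to serum-free induction medium, were exposed in duplicate for 48 h to 8 half-log concentrations up to 100 uM in 0.5% DMSO. CASP8 mRNA was quantified by qRT-PCR, normalized to ACTB/GAPDH/POLR2A.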
# [10] = read-out: Cytochrome P450 (CYP2B6), CYP2B6 (gene 1555); test: LTEA_HepaRG_CYP2B6: Life Technologies and Expression Analysis (LTEA) Assay for Cytochrome P450 (CYP2B6) using HepaRG (AID 2283481)
# Procedure, shortened: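 CYP2B6 transcript level quantified by qRT-PCR against three housekeeping genes, fitted bidirectionally relative to DMSO. HepaRG cultures received chemicals for 48 h, 8-point half-log series from 100 uM in 0.5% DMSO, duplicate wells, serum-free induction medium.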
# [11] = read-out: Cytochrome P450 2C19 (Homo sapiens) (UniProt P33261); test: LTEA_HepaRG_CYP2C19: Life Technologies and Expression Analysis (LTEA) Assay for CYP2C19 using HepaRG (AID 2283482)
# Procedure, shortened: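 CYP2C19 transcript levels by qRT-PCR, normalized to three housekeeping genes, in HepaRG cells after 48 h chemical exposure. Eight-point half-log series topping at 100 uM, 0.5% DMSO vehicle. Increases and decreases both fitted against DMSO.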
# [12] = read-out: CYP2C8 (gene 1558); test: LTEA_HepaRG_CYP2C8: Life Technologies and Expression Analysis (LTEA) Assay for CYP2C8 using HepaRG (AID 2283483)
# Procedure, shortened: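 Differentiated human HepaRG cells were exposed for 48 h in serum-free induction medium to eight half-log concentrations up to 100 uM in 0.5% DMSO, in duplicate. CYP2C8 mRNA was measured by TaqMan qRT-PCR, normalized to ACTB, GAPDH and POLR2A, and fitted bidirectionally against DMSO.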
# [13] = read-out: CYP2C9 (gene 1559); test: LTEA_HepaRG_CYP2C9: Life Technologies and Expression Analysis (LTEA) Assay for CYP2C9 using HepaRG (AID 2283484)
# Procedure, shortened: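 Differentiated human HepaRG cells were exposed 48 h in serum-free induction medium to eight half-log concentrations up to 100 uM in 0.5% DMSO. CYP2C9 mRNA was measured by qRT-PCR, normalized to ACTB, GAPDH and POLR2A, and fitted bidirectionally against DMSO.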
# [14] = read-out: CYP2E1 (gene 1571); test: LTEA_HepaRG_CYP2E1: Life Technologies and Expression Analysis (LTEA) Assay for CYP2E1 using HepaRG (AID 2283485)
# Procedure, shortened: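 Human liver line HepaRG, plated 48 h, then serum-free induction medium + chemical x 48 h; 8-pt CRC from 100 uM, half-log, 0.5% DMSO, n=2. Readout: CYP2E1 mRNA qRT-PCR vs ACTB/GAPDH/POLR2A; bidirectional fit vs DMSO.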
# [15] = read-out: CYP4A11 (gene 1579); test: LTEA_HepaRG_CYP4A11: Life Technologies and Expression Analysis (LTEA) Assay for CYP4A11 using HepaRG (AID 2283486)
# Procedure, shortened: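 Readout is CYP4A11 transcript level by qRT-PCR, normalized to three housekeeping genes and fitted bidirectionally against 0.5% DMSO. Human HepaRG cells were treated 48 h, in duplicate, with an 8-point half-log series topping at 100 uM.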
# [16] = read-out: Cytochrome P450 3A4 (Homo sapiens) (UniProt P08684); test: LTEA_HepaRG_CYP3A4: Life Technologies and Expression Analysis (LTEA) Assay for CYP3A4 using HepaRG (AID 2283487)
# Procedure, shortened: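 HepaRG, 48 h exposure, 8-pt CRC from 100 uM (half-log), 0.5% DMSO, duplicates; serum-free induction medium. Readout: CYP3A4 mRNA, qRT-PCR, ACTB/GAPDH/POLR2A normalization. Bidirectional fit vs DMSO.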
# [17] = read-out: DNA damage-inducible transcript 3 (DDIT3), DDIT3 (gene 1649); test: LTEA_HepaRG_DDIT3: Life Technologies and Expression Analysis (LTEA) Assay for DNA damage-inducible transcript 3 (DDIT3) using HepaRG (AID 2283488)
# Procedure, shortened: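 HepaRG plated 48 h, switched to serum-free induction medium, dosed 48 h (100 uM top, half-log, 8 pts, 0.5% DMSO, n=2); RNA isolated; DDIT3 by qRT-PCR; bidirectional curve fit vs DMSO.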
# [18] = read-out: Pro-epidermal growth factor (Homo sapiens) (UniProt P01133); test: LTEA_HepaRG_EGF: Life Technologies and Expression Analysis (LTEA) Assay for Epidermal growth factor (EGF) using HepaRG (AID 2283489)
# Procedure, shortened: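 EGF transcript measured by Fluidigm TaqMan qRT-PCR with three housekeeping genes for normalization, 48 h after dosing HepaRG cultures in duplicate (top 100 uM, half-log steps, 0.5% DMSO vehicle). Gain or loss relative to DMSO fitted.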
# [19] = read-out: Apoptosis regulator Bcl-2 (Homo sapiens) (UniProt P10415); test: LTEA_HepaRG_BCL2: Life Technologies and Expression Analysis (LTEA) Assay for Bcl-2 gene using HepaRG (AID 2283475)
# Procedure, shortened: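 HepaRG, plated 48 h then switched to serum-free induction medium; dosed 48 h, 8 conc. (max 100 uM, half-log steps), duplicate, 0.5% DMSO. Lysis in RLT, RNA isolated, TaqMan qRT-PCR for BCL2; ACTB/GAPDH/POLR2A normalisation; bidirectional fit vs DMSO.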
# Caspase-3 (Homo sapiens), sequence (P42574 whole entry, looked up): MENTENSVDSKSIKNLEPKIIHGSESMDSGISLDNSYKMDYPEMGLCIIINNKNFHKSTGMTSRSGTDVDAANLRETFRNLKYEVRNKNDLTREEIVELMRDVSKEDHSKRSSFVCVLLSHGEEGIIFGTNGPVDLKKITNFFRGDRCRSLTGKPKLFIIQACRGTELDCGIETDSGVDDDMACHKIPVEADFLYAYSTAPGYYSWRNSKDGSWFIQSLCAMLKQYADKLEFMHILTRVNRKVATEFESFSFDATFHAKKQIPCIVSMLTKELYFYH
# Cytochrome P450 2C19 (Homo sapiens), sequence (P33261 whole entry, looked up): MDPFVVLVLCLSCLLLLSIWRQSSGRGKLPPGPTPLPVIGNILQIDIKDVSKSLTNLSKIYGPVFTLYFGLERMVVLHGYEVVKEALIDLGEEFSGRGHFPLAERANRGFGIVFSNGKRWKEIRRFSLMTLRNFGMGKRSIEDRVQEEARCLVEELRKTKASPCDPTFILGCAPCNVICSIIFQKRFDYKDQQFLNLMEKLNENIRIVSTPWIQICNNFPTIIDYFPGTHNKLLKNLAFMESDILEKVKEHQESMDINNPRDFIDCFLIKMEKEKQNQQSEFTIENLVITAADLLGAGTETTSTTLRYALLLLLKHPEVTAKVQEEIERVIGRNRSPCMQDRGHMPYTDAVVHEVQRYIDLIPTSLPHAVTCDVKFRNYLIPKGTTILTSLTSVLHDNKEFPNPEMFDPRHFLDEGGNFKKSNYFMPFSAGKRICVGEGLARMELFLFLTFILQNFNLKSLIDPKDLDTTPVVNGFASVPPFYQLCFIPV
# Cytochrome P450 3A4 (Homo sapiens), sequence (P08684 whole entry, looked up): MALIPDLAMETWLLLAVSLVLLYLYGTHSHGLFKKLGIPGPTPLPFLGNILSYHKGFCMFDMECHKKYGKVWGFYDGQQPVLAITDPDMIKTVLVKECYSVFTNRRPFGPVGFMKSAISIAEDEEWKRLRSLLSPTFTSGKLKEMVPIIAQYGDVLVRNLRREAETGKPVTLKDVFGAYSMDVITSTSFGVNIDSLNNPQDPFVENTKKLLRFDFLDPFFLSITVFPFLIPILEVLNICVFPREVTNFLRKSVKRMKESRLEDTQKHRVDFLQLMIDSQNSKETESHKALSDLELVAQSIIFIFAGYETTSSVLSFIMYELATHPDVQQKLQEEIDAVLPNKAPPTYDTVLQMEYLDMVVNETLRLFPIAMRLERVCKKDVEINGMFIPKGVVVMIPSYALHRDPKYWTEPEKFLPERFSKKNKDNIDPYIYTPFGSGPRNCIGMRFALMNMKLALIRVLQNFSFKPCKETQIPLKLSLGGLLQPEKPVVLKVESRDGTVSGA
# Apoptosis regulator Bcl-2 (Homo sapiens), sequence (P10415 whole entry, looked up): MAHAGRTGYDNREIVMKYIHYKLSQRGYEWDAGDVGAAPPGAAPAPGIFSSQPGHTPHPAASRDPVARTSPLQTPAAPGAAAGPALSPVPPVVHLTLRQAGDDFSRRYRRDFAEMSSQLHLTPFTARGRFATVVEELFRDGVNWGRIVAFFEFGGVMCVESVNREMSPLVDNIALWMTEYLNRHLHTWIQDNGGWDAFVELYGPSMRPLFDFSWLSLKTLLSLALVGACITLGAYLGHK
smiles,measurement,setting,value
CC1(C)CON(Cc2ccccc2Cl)C1=O,outcome,[1],inactive
same,outcome,[2],inactive
same,outcome,[3],inactive
same,outcome,[4],inactive
same,outcome,[5],inactive
same,outcome,[6],inactive
same,outcome,[7],inactive
same,outcome,[8],inactive
same,outcome,[9],inactive
same,AC50,[10],2.45 µM (active)
same,AC50,[11],6.15 µM (active)
same,AC50,[12],12.8 µM (active)
same,outcome,[13],inactive
same,AC50,[14],31.4 µM (active)
same,outcome,[15],inactive
same,AC50,[16],5.64 µM (active)
same,outcome,[17],inactive
same,outcome,[18],inactive
O=c1n(Cl)c(=O)n(Cl)c(=O)n1Cl,outcome,[1],inactive
same,outcome,[2],inactive
same,outcome,[3],inactive
same,outcome,[4],inactive
same,outcome,[5],inactive
same,outcome,[6],inactive
same,outcome,[7],inactive
same,AC50,[8],50 µM (active)
same,outcome,[9],inactive
same,outcome,[10],inactive
same,outcome,[11],inactive
same,outcome,[13],inactive
same,outcome,[14],inactive
same,outcome,[15],inactive
same,outcome,[16],inactive
same,outcome,[17],inactive
N#Cc1c[nH]cc1-c1cccc2c1OC(F)(F)O2,AC50,[1],23.3 µM (active)
same,outcome,[2],inactive
same,AC50,[3],73.3 µM (active)
same,AC50,[4],20.9 µM (active)
same,outcome,[5],inactive
same,outcome,[6],inactive
same,outcome,[7],inactive
same,AC50,[8],21.3 µM (active)
same,outcome,[9],inactive
same,AC50,[10],32 µM (active)
same,AC50,[11],93.5 µM (active)
same,AC50,[13],50 µM (active)
same,AC50,[14],76 µM (active)
same,AC50,[15],85.2 µM (active)
same,AC50,[16],9.76 µM (active)
same,outcome,[17],inactive
same,outcome,[18],inactive
COC(=O)c1c(C(F)F)nc(C(F)(F)F)c(C2=NCCS2)c1CC(C)C,outcome,[1],inactive
same,outcome,[2],inactive
same,outcome,[3],inactive
same,outcome,[4],inactive
same,outcome,[19],inactive
same,outcome,[5],inactive
same,outcome,[6],inactive
same,outcome,[7],inactive
same,AC50,[8],50 µM (active)
same,outcome,[9],inactive
same,AC50,[10],19.7 µM (active)
same,AC50,[11],50 µM (active)
same,outcome,[13],inactive
same,AC50,[14],10.3 µM (active)
same,outcome,[15],inactive
same,AC50,[16],4.46 µM (active)
same,outcome,[17],inactive
same,outcome,[18],inactive
CC(C)N1C(=O)N(c2ccccc2)CSC1=NC(C)(C)C,AC50,[1],77.4 µM (active)
same,outcome,[2],inactive
same,AC50,[3],64.4 µM (active)
same,outcome,[4],inactive
same,outcome,[5],inactive
same,outcome,[6],inactive
same,outcome,[7],inactive
same,AC50,[8],50 µM (active)
same,outcome,[9],inactive
same,AC50,[10],89.3 µM (active)
same,AC50,[11],11.4 µM (active)
same,AC50,[12],84.2 µM (active)
same,AC50,[13],83.3 µM (active)
same,AC50,[14],63.5 µM (active)
same,AC50,[15],67.6 µM (active)
same,AC50,[16],12 µM (active)
same,AC50,[17],73.8 µM (active)
same,outcome,[18],inactive
